Results on 8 molecules are retold here after ChEMBL document CHEMBL1961873, “Compounds: GSK PKIS; Assays: Nanosyn kinase panel” (2012).

For experiment [1], the target named is Serine/threonine-protein kinase 26 (Homo sapiens) (UniProt Q9P289). The settings on record: at 1 µM.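 Also: mean inhibition of MST4 kinase activity, reported from the GSK PKIS inhibitor-set screening panel.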
For experiment [2], the target named is Serine/threonine-protein kinase PAK 1 (Homo sapiens) (UniProt Q13153). The settings on record: at 0.1 µM.
The target is the same in experiment [3]. The settings on record: at 1 µM.
The target of experiment [4] is Serine/threonine-protein kinase PAK 2 (Homo sapiens) (UniProt Q13177). The settings on record: at 0.1 µM.
The target is the same in experiment [5]. The settings on record: at 1 µM.
Experiment [6] addresses Serine/threonine-protein kinase PAK 3 (Homo sapiens) (UniProt O75914). The settings on record: at 0.1 µM.
The target is the same in experiment [7]. The settings on record: at 1 µM.
Experiment [8] has as its target Serine/threonine-protein kinase PAK 5 (Homo sapiens) (UniProt Q9P286). The settings on record: at 0.1 µM.
For experiment [9] the target is unchanged. The settings on record: at 1 µM.
Experiment [10] addresses Serine/threonine-protein kinase PAK 6 (Homo sapiens) (UniProt Q9NQU5). The settings on record: at 0.1 µM.
Experiment [11] has the same target. The settings on record: at 1 µM.
Experiment [12] deals with Tyrosine-protein kinase ABL1 (Homo sapiens), P00519 [E255K]. The settings on record: at 0.1 µM.
Experiment [13] shares this test system. The settings on record: at 1 µM.
In experiment [14] the test system is Tyrosine-protein kinase ABL1 (Homo sapiens), P00519 [H396P]. The settings on record: at 0.1 µM.
For experiment [15] the test system is unchanged. The settings on record: at 1 µM.
Experiment [16] concerns Tyrosine-protein kinase ABL1 (Homo sapiens), P00519 [M351T]. The settings on record: at 0.1 µM.
Experiment [17] shares this test system. The settings on record: at 1 µM.
Experiment [18] deals with Tyrosine-protein kinase ABL1 (Homo sapiens), P00519 [Q252H]. The settings on record: at 0.1 µM.
For experiment [19] the test system is unchanged. The settings on record: at 1 µM.
Experiment [20] deals with Tyrosine-protein kinase ABL1 (Homo sapiens), P00519 [T315I]. The settings on record: at 0.1 µM.

Serine/threonine-protein kinase PAK 5 (Homo sapiens), sequence (Q9P286 whole entry, looked up): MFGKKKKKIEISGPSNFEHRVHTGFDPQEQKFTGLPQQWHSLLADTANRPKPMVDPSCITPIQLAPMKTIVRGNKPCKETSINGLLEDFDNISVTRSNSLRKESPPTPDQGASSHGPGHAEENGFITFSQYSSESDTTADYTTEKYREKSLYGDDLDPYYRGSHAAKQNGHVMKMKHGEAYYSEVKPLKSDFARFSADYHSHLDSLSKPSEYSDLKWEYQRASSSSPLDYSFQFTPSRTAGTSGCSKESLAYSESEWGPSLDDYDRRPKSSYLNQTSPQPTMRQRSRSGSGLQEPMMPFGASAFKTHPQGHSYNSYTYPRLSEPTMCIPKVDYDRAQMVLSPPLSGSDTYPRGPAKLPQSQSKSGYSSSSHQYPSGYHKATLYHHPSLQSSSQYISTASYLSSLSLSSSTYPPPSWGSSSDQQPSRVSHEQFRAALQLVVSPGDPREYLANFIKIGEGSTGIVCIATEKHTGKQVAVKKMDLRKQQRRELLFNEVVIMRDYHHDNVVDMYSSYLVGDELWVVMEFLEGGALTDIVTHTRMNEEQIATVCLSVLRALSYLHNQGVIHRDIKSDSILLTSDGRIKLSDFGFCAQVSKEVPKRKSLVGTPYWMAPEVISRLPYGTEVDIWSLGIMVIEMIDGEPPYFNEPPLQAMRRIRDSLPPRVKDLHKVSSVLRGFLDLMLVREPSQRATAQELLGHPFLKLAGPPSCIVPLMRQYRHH
Serine/threonine-protein kinase PAK 6 (Homo sapiens), sequence (Q9NQU5 whole entry, looked up): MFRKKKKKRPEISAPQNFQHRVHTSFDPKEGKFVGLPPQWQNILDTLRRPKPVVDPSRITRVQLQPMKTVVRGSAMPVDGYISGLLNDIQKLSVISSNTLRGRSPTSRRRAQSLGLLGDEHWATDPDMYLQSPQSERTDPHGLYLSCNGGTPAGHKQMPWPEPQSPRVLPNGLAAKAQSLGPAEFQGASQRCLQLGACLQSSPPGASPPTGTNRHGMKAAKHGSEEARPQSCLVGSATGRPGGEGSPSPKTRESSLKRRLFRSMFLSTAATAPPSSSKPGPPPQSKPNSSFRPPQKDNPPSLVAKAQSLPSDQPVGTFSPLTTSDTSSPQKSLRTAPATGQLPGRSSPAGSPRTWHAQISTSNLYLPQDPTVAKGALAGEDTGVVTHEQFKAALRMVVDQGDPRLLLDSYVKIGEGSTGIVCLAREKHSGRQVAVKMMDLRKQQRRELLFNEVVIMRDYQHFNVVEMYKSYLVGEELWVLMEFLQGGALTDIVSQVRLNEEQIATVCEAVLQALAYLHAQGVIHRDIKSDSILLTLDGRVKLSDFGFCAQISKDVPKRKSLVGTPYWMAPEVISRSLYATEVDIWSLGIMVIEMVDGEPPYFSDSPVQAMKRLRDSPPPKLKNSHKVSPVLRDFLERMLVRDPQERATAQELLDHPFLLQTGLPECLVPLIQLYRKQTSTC
Serine/threonine-protein kinase PAK 1 (Homo sapiens), sequence (Q13153 whole entry): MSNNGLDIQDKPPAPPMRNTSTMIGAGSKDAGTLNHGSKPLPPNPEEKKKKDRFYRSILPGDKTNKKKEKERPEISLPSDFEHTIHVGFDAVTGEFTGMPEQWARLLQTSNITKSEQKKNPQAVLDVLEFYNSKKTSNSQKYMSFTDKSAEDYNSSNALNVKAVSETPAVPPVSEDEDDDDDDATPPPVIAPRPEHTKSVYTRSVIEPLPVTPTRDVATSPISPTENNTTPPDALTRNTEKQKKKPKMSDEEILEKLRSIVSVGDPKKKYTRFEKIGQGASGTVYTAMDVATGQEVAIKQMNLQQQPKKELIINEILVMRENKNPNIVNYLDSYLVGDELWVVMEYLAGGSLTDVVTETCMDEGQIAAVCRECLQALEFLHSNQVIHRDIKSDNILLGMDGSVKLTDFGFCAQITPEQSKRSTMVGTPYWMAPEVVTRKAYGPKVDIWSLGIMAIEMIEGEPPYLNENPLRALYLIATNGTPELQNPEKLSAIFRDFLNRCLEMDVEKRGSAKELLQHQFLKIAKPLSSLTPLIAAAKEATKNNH
Serine/threonine-protein kinase PAK 3 (Homo sapiens), sequence (O75914 whole entry, looked up): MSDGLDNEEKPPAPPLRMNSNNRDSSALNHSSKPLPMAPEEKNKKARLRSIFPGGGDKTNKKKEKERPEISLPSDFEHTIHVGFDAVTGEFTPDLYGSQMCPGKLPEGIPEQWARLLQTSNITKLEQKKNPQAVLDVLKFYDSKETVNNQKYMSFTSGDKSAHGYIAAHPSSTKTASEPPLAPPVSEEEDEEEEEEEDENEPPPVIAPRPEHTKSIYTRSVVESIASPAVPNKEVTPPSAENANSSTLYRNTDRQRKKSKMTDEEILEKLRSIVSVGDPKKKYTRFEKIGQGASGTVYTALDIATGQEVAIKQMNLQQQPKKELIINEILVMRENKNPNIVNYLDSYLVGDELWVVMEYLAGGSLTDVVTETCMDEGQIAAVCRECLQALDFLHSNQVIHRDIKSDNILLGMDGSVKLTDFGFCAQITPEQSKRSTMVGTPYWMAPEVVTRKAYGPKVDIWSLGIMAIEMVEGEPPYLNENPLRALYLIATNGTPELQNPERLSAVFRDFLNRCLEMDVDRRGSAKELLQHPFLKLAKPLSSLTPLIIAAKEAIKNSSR
Serine/threonine-protein kinase 26 (Homo sapiens), sequence (Q9P289 2-416 limits assumed): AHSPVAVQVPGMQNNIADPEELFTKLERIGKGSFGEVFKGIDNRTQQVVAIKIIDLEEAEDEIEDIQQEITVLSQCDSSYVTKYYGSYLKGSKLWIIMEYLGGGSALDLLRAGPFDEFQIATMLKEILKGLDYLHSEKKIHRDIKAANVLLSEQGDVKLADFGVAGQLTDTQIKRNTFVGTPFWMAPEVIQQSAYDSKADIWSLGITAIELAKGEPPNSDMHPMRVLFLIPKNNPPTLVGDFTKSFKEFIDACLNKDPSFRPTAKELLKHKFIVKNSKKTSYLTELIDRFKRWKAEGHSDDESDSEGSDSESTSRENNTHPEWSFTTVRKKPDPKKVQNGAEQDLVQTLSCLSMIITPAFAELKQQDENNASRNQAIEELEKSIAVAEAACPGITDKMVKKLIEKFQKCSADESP
Serine/threonine-protein kinase PAK 2 (Homo sapiens), sequence (Q13177 whole entry): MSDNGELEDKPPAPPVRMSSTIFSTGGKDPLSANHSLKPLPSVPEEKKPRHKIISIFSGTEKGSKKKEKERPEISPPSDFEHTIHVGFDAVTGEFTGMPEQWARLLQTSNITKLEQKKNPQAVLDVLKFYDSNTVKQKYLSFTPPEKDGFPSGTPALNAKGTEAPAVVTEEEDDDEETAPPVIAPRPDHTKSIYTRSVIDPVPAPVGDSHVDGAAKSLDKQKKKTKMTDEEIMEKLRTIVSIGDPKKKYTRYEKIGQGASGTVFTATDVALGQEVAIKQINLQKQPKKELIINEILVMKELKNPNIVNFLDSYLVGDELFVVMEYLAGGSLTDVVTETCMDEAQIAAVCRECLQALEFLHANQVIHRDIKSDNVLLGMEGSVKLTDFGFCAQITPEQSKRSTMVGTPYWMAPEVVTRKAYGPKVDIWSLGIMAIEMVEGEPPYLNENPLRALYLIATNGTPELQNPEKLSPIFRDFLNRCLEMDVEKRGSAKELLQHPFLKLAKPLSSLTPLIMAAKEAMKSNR

In general, inhibition refers to the relative decrease from the control value, in per cent. As to `COc1ccc2[nH]c3c4[nH]c5ccc(OC)cc5c4c4c(c3c2c1)C(=O)NC4=O`, the inhibition in [1] is 14%; in [2] it was 5.41%; in experiment [3], 7.72%; in experiment [4], 1.43%; in experiment [5], 3.51%; in [6], 4%. For the same molecule, the inhibition is 5.61% in experiment [7]; 5.43% in experiment [8]; 4.46% in experiment [9]; 4.49% in experiment [10]; -0.34% in [11]; 7.87% in [12]. Further, the inhibition in experiment [13] stood at 36.1%; in experiment [14], 10.7%; in experiment [15] it was 45.3%; in [16] it was 10.1%; in [17], 47.7%; in experiment [18] it was 29.6%. Moreover, the inhibition worked out at 72.5% in experiment [19] and 9.34% in experiment [20].
As to `CCn1c(-c2nonc2N)nc2cnc(Oc3cccc(NC(=O)c4ccc(N(C)C)cc4)c3)cc21`, the inhibition worked out at 0.84% in experiment [1]; 3.97% in experiment [2]; 6.82% in [3]; 0.04% in experiment [4]; 0.22% in [5]; 1.76% in experiment [6]. Besides, the inhibition in [7] was 2.25%; in experiment [8], 2.13%; in experiment [9] it was -2.93%; in experiment [10], 2.57%; in experiment [11] it was -2.65%; in experiment [12], 0.6%. Moreover, the inhibition in experiment [13] is 9.02%; in experiment [14], 0.27%; in experiment [15], 1.9%; in experiment [16] it was -1.02%; in [17], 4.81%; in experiment [18], 2.14%. In addition, the figures for the inhibition in experiment [19] and in experiment [20] were 1.78% and 1.38%, respectively.
Regarding `CCNC(=O)O[C@H]1CN[C@H](C#Cc2cc3ncnc(Nc4ccc(OCc5cccc(F)c5)c(Cl)c4)c3s2)C1`, the inhibition in experiment [1] was -0.79%; in experiment [2] it was 1.87%; in [3] it was 8.64%; in experiment [4] it was 1.21%; in experiment [5] it was 1.91%; in [6], 3.71%. For the same molecule, the inhibition in [7] turned out to be 3.15%; in experiment [8] it was 5.88%; in [9], 2.54%; in experiment [10] it was 8.13%; in [11] it was 4.55%; in experiment [12], 4.1%. The inhibition came out at 2.82% in [13]; 3.17% in [14]; 2.6% in experiment [15]; 2.39% in [16]; 0.66% in [17]; 2.61% in experiment [18]. Also, the inhibition in experiment [19] was found to be 2.16%; in [20], 1.66%.
As to `c1cc(-c2cnn3nc(N4CCOCC4)ccc23)nc(NC2CC2)n1`, the inhibition in experiment [1] is -4.91%; in [2], -0.13%; in [3] it was 5.07%; in experiment [4], 3.69%; in [5], 3.04%; in experiment [6] it was 4.26%. Also, the inhibition in experiment [7] turned out to be 4.93%; in experiment [8], 6.57%; in experiment [9], 1.19%; in experiment [10] it was 4.42%; in experiment [11] it was 6.8%; in experiment [12], 2.12%. Moreover, the inhibition in experiment [13] was 3.25%; in experiment [14], 3.02%; in [15], 5.18%; in [16], 3.02%; in experiment [17] it was 4.81%; in experiment [18] it was 2.61%. Further, the inhibition is 6.62% in experiment [19] and 2.17% in [20].
In the case of `CC1=C(C(=O)Nc2cc(Cl)c3[nH]ncc3c2)C(c2ccc(C(F)(F)F)cc2)CC(=O)N1` (stereo not given), the inhibition was found to be 8.39% in experiment [1]; 3.76% in experiment [2]; 4.55% in [3]; 0.71% in [4]; 2.32% in experiment [5]; 4.06% in [6]. Also, the inhibition in [7] is 3.69%; in experiment [8], 0.42%; in experiment [9], 4.84%; in [10], -4.08%; in experiment [11], -3.39%; in experiment [12], 3.18%. The inhibition in [13] was found to be 3.01%; in experiment [14], 4.1%; in [15], 2.88%; in [16] it was 1.43%; in [17], 4.53%; in experiment [18], 4.06%. The results for the inhibition in [19] and in experiment [20] were 4.83% and 2.02%, respectively.
As to `[O-][S+]1CCN(Cc2ccc(-c3ccc4ncnc(Nc5ccc(OCc6cccc(F)c6)c(Cl)c5)c4c3)o2)CC1`, the inhibition turned out to be 2.07% in experiment [1]; 8.29% in experiment [2]; 11.2% in experiment [3]; 2.04% in [4]; 2.89% in experiment [5]; 6.22% in experiment [6]. The inhibition in experiment [7] is 5.6%; in experiment [8], 3.4%; in experiment [9], 2.31%; in experiment [10] it was -2.88%; in experiment [11], -3.68%; in experiment [12], 3.89%. Also, the inhibition in experiment [13] is 6.86%; in experiment [14], 5.46%; in experiment [15] it was 5.91%; in experiment [16], 1.58%; in experiment [17] it was 7.69%; in experiment [18] it was 5.02%. The inhibition in [19] is 6.64%; in experiment [20], 2.49%.
With `CCn1cc(-c2ccnc3[nH]ccc23)c(-c2cccc(NC(=O)Nc3ccc(OCc4ccccc4)cc3)c2)n1`, the inhibition is -5.19% in experiment [1]; 0.97% in [2]; 0.73% in experiment [3]; -0.8% in [4]; -0.35% in experiment [5]; 1.3% in experiment [6]. Besides, the inhibition in experiment [7] is 1.28%; in [8] it was -1.74%; in [9], -3.66%; in [10], 5.15%; in experiment [11] it was 3.29%; in experiment [12] it was 1.22%. For the same molecule, the inhibition in experiment [13] was -1.34%; in experiment [14], 1.15%; in experiment [15], 3.55%; in experiment [16], 1.36%; in [17] it was 3.02%; in [18], 0.71%. Also, the inhibition in [19] was 2.72%; in experiment [20], -0.6%.
For the molecule `CCn1c(-c2nonc2N)nc2c(C#CC(C)(C)O)nc(OC[C@H](N)c3ccccc3)cc21`, the inhibition in experiment [1] amounted to 28.1%; in experiment [2], 1.29%; in [3], 3.91%; in experiment [4] it was 1.1%; in [5], 10.9%; in experiment [6] it was 2.18%. Further, the inhibition is 4.83% in [7]; 37.3% in experiment [8]; 70.9% in experiment [9]; 49.4% in experiment [10]; 77.3% in [11]; -1.28% in experiment [12]. The inhibition in experiment [13] was -0.66%; in [14], 1.67%; in [15], 2.25%; in experiment [16] it was 0.72%; in experiment [17], 1.98%; in experiment [18], 1.23%. In addition, the inhibition in [19] stood at 1.98%; in experiment [20], 0.64%.
